For twelve molecules, growth results are on record in PubChem BioAssay (NCI).

Structures are written as SMILES. “And” between values parts separate entries of the source, which are not always exact repeats. Equal entries are not always repeated. About 83,000 compounds went through this panel and 20% of them were active in at least one assay; those are over-represented in the sample as a whole.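 Cell lines were cultured in 96-well plates, exposed to a single compound concentration, and assessed for percent growth 48 hours later.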 The source made the active and inactive calls. How the source made its calls: active means growth percent below 10; inactive means the rest.

This assay relates to MDA-MB-468 breast. Description: NCI-60 one-dose screen, 48 h (100 = growth as untreated, 0 = no growth, -100 = all killed). Particulars: 10 µM unless noted.
Take `O=C1/C(=C/c2ccccc2[N+](=O)[O-])COc2ccc(O)cc21`: the growth is -9.15% (active).

On to `Cn1cc(-c2noc(-c3cn(C)c4ncc(F)cc34)n2)c2cc(Cl)ccc21`, for which the growth is 52.9% (inactive).

In the case of `CCCCCCCCCC(=O)NC(C)(C)C(=O)N1CCC[C@H]1C(=O)N[C@@H](CC(C)C)C(=O)N[C@@](C)(CC)C(=O)N[C@@H](CCC(N)=O)C(=O)N[C@H](CCC(N)=O)C(=O)NC(C)(C)C(=O)NC(C)(C)C(=O)N[C@@H](CCC(N)=O)C(=O)N[C@H](CC(C)C)C(=O)N[C@H](CO)CC(C)C`, the growth was -94.3% (active) and -88.5% (active).

As to `CC1(C)Nc2cccc3c(N=Nc4ccc(N=Nc5ccccc5)c5ccccc45)ccc(c23)N1`, the growth was 95.9% (inactive).

For `CC1(C)C2CC=C(/C=N/NC(=O)C3CCC(=O)N3)C1C2` (configuration not stated), the growth was 114% (inactive).

In the case of `COc1cc2c(c(OC)c1OC)-c1ccc(N)c(=O)cc1[C@@H](NC(C)=O)CC2`, the growth is 0.226% (active).

For the molecule `COc1ccc(-c2cc(-c3ccc(Cl)cc3)nc3nc(N)nn23)cc1`, the growth was 78.5% (inactive).

For `N#C/C(=C\c1ccc([N+](=O)[O-])s1)c1nc2cc(Br)ccc2s1`, the growth is 32.4% (inactive).

With `COc1cc(OC)c(/C=C/c2c3ccccc3cc[n+]2C)c(OC)c1`, the growth was -26.5% (active).

Consider `CCCCCC(CCCCC)C(=O)O`, for which the growth is 116% (inactive).

As for `COc1ccc(C2=C(c3cc(OC)c(OC)c(OC)c3)C(=O)CC2)cc1`, the growth is 4.52% (active).

As to `Nc1ccccc1SC(CC(=O)c1ccccc1)c1ccc([N+](=O)[O-])cc1` (configuration not stated), the growth is 93.4% (inactive) and 81.8% (inactive).
